Screens (PubChem BioAssay)
A selection: hits, their analogues and other compounds. The true share with any hit is near 8.9%.
IMPase Li cell: qHTS Assay for Identifying the Cell-Membrane Permeable IMPase Inhibitors: Potentiation with Lithium | Potency, µM (highest dose often 59.4 µM), without a hit: at the highest dose activity, negative = IMPase inhibition, hits mostly inhibitors | 210,000 compounds, 0.35% hits | AID 1457, 2008 | CHO-M1 cells, IP1 TR-FRET (IP-One), carbachol + lithium;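 further: IP1 builds up when IMPase is blocked and the TR-FRET signal falls; potency means the concentration at half of the fitted maximal effect; plate controls were basal vehicle for no effect and high inhibitor control for full effect; nearly all actives have a fitted effect of over 50% in size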
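Test compounds were applied to CHO-M1 cells previously cultured for 16–30 h at 2000 per well. A small lithium amount accompanied them; after 30 min at 37C, IP1 was quantified by TR-FRET.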
IMPase inh: qHTS Assay for Identifying the Cell-Membrane Permeable IMPase Inhibitors; CHO-M1 cells, IP1 accumulation, HTRF TR-FRET ratio; 120,000 tested, under 10 active; Inositol monophosphatase 1 (Rattus norvegicus), P97697; AID 901, 2007; inhibition (IP1 accumulation), % at 46.1 µM; active means well fitted curve in the direction sought with a large enough effect in the signal ratio, not every such curve was filed as active; inconclusive means small, poorly fitted or top-dose-only effect, or a change in a side signal; inactive means no such curve, though single readings can be large or run the other way; the % refers to the signal ratio;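 further: cells stimulated with carbachol in lithium chloride buffer; plate controls were DMSO basal wells for no effect and reference inhibitor wells for full effect; higher means more IMPase inhibition seen as more IP1 and lower FRET ratio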
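Measured: the HTRF emission ratio (665/620 nm) plus the 620 nm donor channel, each fitted to the Hill equation to give AC50. Cells were CHO-M1 given compounds up to 46 uM and a 30 min carbachol stimulation at 37C.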
ALDH1A1 inh: qHTS Assay for Inhibitors of Aldehyde Dehydrogenase 1 (ALDH1A1); Aldehyde dehydrogenase 1A1 (Homo sapiens), P00352; Purified ALDH1A1, NADH fluorescence, propionaldehyde substrate; Potency, µM (highest dose often 75.3 µM), inactives show at the highest dose activity, negative = inhibition, most hits filed as inhibitors; 220,000 compounds, 7.3% hits; AID 1030, 2008; active means well fitted inhibition curve with a large enough effect, not every such curve was filed as active; inconclusive means small, poorly fitted or top-dose-only effect, or another doubt; inactive means no such curve, though single readings can be large or run the other way;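 further: potency means the concentration at half of the fitted maximal effect; plate controls were no enzyme wells and a reference inhibitor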
NPSR antag: qHTS Assay for Antagonists of the Neuropeptide S Receptor: cAMP Signal Transduction; Potency, µM (highest dose often 38.3 µM), for inactives: top-dose activity change, negative = inhibition, usual class: inhibitors; Q6W5P4; 220,000 compounds, 1% hits; CHO-NPSR cells, cAMP TR-FRET, antagonist mode; further: potency means the concentration at half of the fitted maximal effect; nearly all actives have a fitted effect of over 50% in size
12-hLO inh: qHTS Assay for Inhibitors of 12-hLO (12-human lipoxygenase); AID 1452, 2008; 150,000 compounds, 0.12% hits; Polyunsaturated fatty acid lipoxygenase ALOX12 (Homo sapiens), P18054; purified 12-hLO, xylenol orange hydroperoxide absorbance; Potency, µM (highest dose often 57.1 µM), for inactives: at the top dose activity change, negative = inhibition, usual class: inhibitors; further: potency means the concentration at half of the fitted maximal effect; nearly all actives have a fitted effect of over 55% in size
Target sequence (P18054 whole entry, looked up): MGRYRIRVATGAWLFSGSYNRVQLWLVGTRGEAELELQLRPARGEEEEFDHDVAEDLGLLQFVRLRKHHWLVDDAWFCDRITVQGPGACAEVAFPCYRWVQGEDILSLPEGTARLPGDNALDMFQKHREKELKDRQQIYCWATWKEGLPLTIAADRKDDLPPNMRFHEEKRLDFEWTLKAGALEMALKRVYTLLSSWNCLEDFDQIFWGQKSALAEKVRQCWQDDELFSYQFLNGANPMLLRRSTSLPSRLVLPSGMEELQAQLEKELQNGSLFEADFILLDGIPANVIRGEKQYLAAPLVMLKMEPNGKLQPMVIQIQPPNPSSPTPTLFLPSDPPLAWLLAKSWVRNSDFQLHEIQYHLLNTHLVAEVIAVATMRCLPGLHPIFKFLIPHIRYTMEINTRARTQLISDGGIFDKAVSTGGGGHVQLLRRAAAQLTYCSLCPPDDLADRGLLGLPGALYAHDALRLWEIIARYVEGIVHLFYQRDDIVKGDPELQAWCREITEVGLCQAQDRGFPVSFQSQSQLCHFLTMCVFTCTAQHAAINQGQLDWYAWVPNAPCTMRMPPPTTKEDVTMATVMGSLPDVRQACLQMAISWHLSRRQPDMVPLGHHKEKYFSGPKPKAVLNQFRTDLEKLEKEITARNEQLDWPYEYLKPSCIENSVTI
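Hydroperoxide output read as Fe(III)-xylenol orange absorbance, 573-to-405 nm ratio, after 30 min reaction with 40 uM arachidonic acid. Enzyme: 150 nM purified human 12hLO, 15 min compound preincubation; 25 mM Hepes pH 7.0, room temperature.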
HPGD block: qHTS Assay for Inhibitors of HPGD (15-Hydroxyprostaglandin Dehydrogenase); 150,000 compounds, 4.3% hits; 15-hydroxyprostaglandin dehydrogenase [NAD(+)] (Homo sapiens), P15428; AID 894, 2007; Potency, µM, for the others: at the highest dose activity change, negative = inhibition, most hits filed as inhibitors; purified HPGD, NADH fluorescence kinetic, PGE2 substrate; active means well fitted inhibition curve with a large enough effect, not every such curve was filed as active; inconclusive means small, poorly fitted or top-dose-only effect, or another doubt; inactive means no such curve, though single readings can be large or run the other way; further: potency means the concentration at half of the fitted maximal effect
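NADH formation kinetics: reaction with 30 uM PGE2 and 1 mM NAD+ (final), 20 nM enzyme, Tris-HCl pH 8 with Tween 20, after 15 min compound preincubation at room temperature. Fluorescence change, last versus first of five reads.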
* hit, by the source's call; [ ] = another dose, or the depositor's remark. Unless noted, the call rests on the fitted dose curve; in most records, active means well fitted curve in the direction sought with a large enough effect; inconclusive means small, poorly fitted or top-dose-only effect, or another doubt; inactive means no such curve, though single readings can be large; an effect the other way counts as inactive or inconclusive. Unless noted, on the % scale 0 is the no-effect control and ±100 the full control effect.

Results for CC(=O)c1cccc(NC(=O)COC(=O)c2cccc(N3C(=O)c4ccccc4C3=O)c2)c1 ?
IMPase Li cell: 16%; ALDH1A1 inh: 14µM*; NPSR antag: 2%; 12-hLO inh: 1%; HPGD block: -12%

How did N#C/C(=N\Nc1ccc(F)cc1)C(=N)N1CCCCC1 do in these assays?
IMPase Li cell: 31%[38.3 µM]; IMPase inh: 8; ALDH1A1 inh: 28µM*; NPSR antag: -4%[46.1 µM]; 12-hLO inh: -22%; HPGD block: -25%

What do the screens show for `C=CCNC(=S)Nc1ccc2nsnc2c1`?
IMPase Li cell: -12%; ALDH1A1 inh: -6%; NPSR antag: -31%; 12-hLO inh: -1%; HPGD block: -11%

Results for CSc1nsc(SCC(=O)Nc2nc3ccc(C)cc3s2)n1 ?
IMPase Li cell: 0%; IMPase inh: -5; ALDH1A1 inh: 40µM*; NPSR antag: 0%[46.1 µM]; 12-hLO inh: 8%; HPGD block: -15%

Results for CNc1ccc(Br)cc(C(=O)/C=C/c2ccc(OC)cc2OC)c1=O ?
IMPase Li cell: 6%; ALDH1A1 inh: inconclusive; NPSR antag: -28%; 12-hLO inh: -22%; HPGD block: 14µM*

How did CSC1=N/C(=C\c2ccc(C)o2)C(=O)S1 do in these assays?
IMPase Li cell: 22%[38.3 µM]; IMPase inh: 8; ALDH1A1 inh: 10µM*; NPSR antag: -9%[46.1 µM]; 12-hLO inh: inconclusive; HPGD block: inconclusive

How did COCCNC(=O)C1CC(c2ccc(F)cc2)=NO1 (stereo unspecified) do in these assays?
IMPase Li cell: -4%[38.3 µM]; IMPase inh: 5; ALDH1A1 inh: 2%; NPSR antag: 3%[46.1 µM]; 12-hLO inh: 8%; HPGD block: -13%

How did O=C(Nc1ccccc1CC[N+](=O)[O-])N1CCN(c2ccccc2)CC1 do in these assays?
IMPase Li cell: 3%; ALDH1A1 inh: 8.9µM*; NPSR antag: -16%

How did CCOC(=O)c1ccc(N2CSC3=C(C#N)C(c4ccc(OC)cc4OC)CC(=O)N3C2)cc1 (stereo unspecified) do in these assays?
IMPase Li cell: 12%[38.3 µM]; IMPase inh: -1; ALDH1A1 inh: 14µM*; NPSR antag: -28%[46.1 µM]; 12-hLO inh: inconclusive; HPGD block: -9%

Results for COc1ccc(OCc2n(CC(=O)OC3CC(C)CCC3C(C)C)c3ccccc3[n+]2C)cc1 (stereo unspecified) ?
NPSR antag: 10µM*

What do the screens show for `O=C1C2C3C=CC(C2C(=O)N1C1CCCCC1)C1C(=O)N(C2CCCCC2)C(=O)C31` (stereo unspecified)?
IMPase Li cell: 10%[38.3 µM]; IMPase inh: -3; ALDH1A1 inh: 2.8µM*; NPSR antag: -2%[46.1 µM]; 12-hLO inh: 11%; HPGD block: -1%

How did O=C(Nc1ccncc1)c1cc(-c2ccccn2)nc2ccccc12 do in these assays?
IMPase Li cell: 3%; ALDH1A1 inh: -2%; NPSR antag: inconclusive

Results for Cc1c(-c2ccccc2)oc2c(C(=O)N3CCN(c4ccc([N+](=O)[O-])cc4)CC3)cccc2c1=O ?
IMPase Li cell: 14%; IMPase inh: 7; ALDH1A1 inh: 3.5µM*; NPSR antag: inconclusive; 12-hLO inh: -3%; HPGD block: -18%

Results for Cc1ccccc1NC(=S)Nc1ccc2cn[nH]c2c1 ?
IMPase Li cell: -10%; ALDH1A1 inh: inconclusive; NPSR antag: 9%

How did C[C@H](N)c1nnc(SCC(=O)c2ccc(Cl)cc2)o1 do in these assays?
IMPase Li cell: 32%[38.3 µM]; IMPase inh: 5; ALDH1A1 inh: 20µM*; NPSR antag: 11%[46.1 µM]; 12-hLO inh: -1%; HPGD block: -14%

What do the screens show for `CCOC(=O)Cc1nnc(NC(=O)C2CCCCC2)s1`?
IMPase Li cell: -7%; ALDH1A1 inh: -9%; NPSR antag: 8%

What do the screens show for `Cn1c(=O)[nH]c(=O)c2c1nc(Br)n2C/C=N/NC(N)=S`?
NPSR antag: 10%

How did O=C1c2cccc3cccc(c23)C(=O)N1Cc1ccccc1 do in these assays?
IMPase Li cell: inconclusive; ALDH1A1 inh: 4%; NPSR antag: inconclusive

Results for Cc1nn(-c2ccccc2)cc1/C=N/NC(=O)c1cccs1 ?
NPSR antag: 8%

What do the screens show for `Cc1cc(C)c(COc2ccc(/C=N/n3c(C)n[nH]c3=S)cc2)c(C)c1`?
IMPase Li cell: 8%; ALDH1A1 inh: inconclusive; NPSR antag: -36%; 12-hLO inh: -18%; HPGD block: 10µM*

What do the screens show for `Cc1cc(/C=C2/SC(=O)NC2=O)c(C)n1-c1ccc(N2CCOCC2)cc1`?
IMPase Li cell: 16%; ALDH1A1 inh: -8%; NPSR antag: -23%; 12-hLO inh: -1%; HPGD block: 8.9µM*

Results for O=C(CCNc1ccc(F)c(Cl)c1)c1ccco1 ?
IMPase Li cell: 2%[38.3 µM]; IMPase inh: 7; ALDH1A1 inh: 3.5µM*; NPSR antag: -26%[46.1 µM]; 12-hLO inh: -4%; HPGD block: -7%

What do the screens show for `Cc1ccccc1-n1c(-c2ccoc2C)n[nH]c1=S`?
IMPase Li cell: -1%; ALDH1A1 inh: -10%; NPSR antag: 4%; 12-hLO inh: -3%; HPGD block: -13%

How did O=C(NCC1CCCO1)C(c1cccs1)N(Cc1ccccc1Cl)C(=O)c1ccc(-c2ccccc2)[nH]1 (stereo unspecified) do in these assays?
IMPase Li cell: 13%; IMPase inh: -2; ALDH1A1 inh: -12%; NPSR antag: -54%; 12-hLO inh: 1%; HPGD block: -21%

How did CC1(C)CC(=O)C2=C(C1)OC1=C(C(=O)CC(C)(C)C1)C2c1ccccc1 do in these assays?
IMPase Li cell: 11%[38.3 µM]; IMPase inh: 2; ALDH1A1 inh: 6%; NPSR antag: -10%[46.1 µM]; 12-hLO inh: -1%; HPGD block: -3%

Results for COC(=O)c1ccc(NC(=S)N2CCN(Cc3ccc(Cl)cc3)CC2)cc1 ?
IMPase Li cell: -1%[38.3 µM]; IMPase inh: 8; ALDH1A1 inh: 2%; NPSR antag: -20%[46.1 µM]; 12-hLO inh: 1%; HPGD block: 40µM*

Results for COc1ccc(NC(=O)CSc2nc3ccsc3c(=O)n2CCCCCC(=O)O)cc1 ?
IMPase Li cell: -8%; ALDH1A1 inh: -7%; NPSR antag: 5%

What do the screens show for `S=c1[nH]nc(-c2cc3ccccc3o2)n1Cc1ccccc1`?
IMPase Li cell: -9%; IMPase inh: -11; ALDH1A1 inh: inconclusive; NPSR antag: 8%[46.1 µM]; 12-hLO inh: inconclusive; HPGD block: inconclusive

Results for Cc1cc(C)c2nc(N3CCC(C(=O)N4CCN(C(=O)c5ccco5)CC4)CC3)sc2c1 ?
IMPase Li cell: 30%[38.3 µM]; IMPase inh: 4; ALDH1A1 inh: 13µM*; NPSR antag: -9%[46.1 µM]; 12-hLO inh: -2%; HPGD block: -14%
